These results are taken from PubChem BioAssay (NCI).

Each structure is given as a SMILES string. The panel holds about 79,000 compounds, 15% with a hit somewhere; the sample as a whole holds those more often. Values without a mark were called inactive. Rule as the data show it: active = growth inhibition above about 70%; inactive = the rest.

This experiment in a line: NCI Yeast Anticancer Drug Screen. Data for the mlh1 rad18 strain (AID 175). Conditions: S. cerevisiae mlh1 rad18 strain growth inhibition; at 50.0 µM; active compounds read high. A digest of the protocol: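 Vehicle-treated cultures served as the reference for growth inhibition in a yeast strain carrying DNA damage repair alterations exposed to each compound.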
As to `CC(/C=N/NC1=NCCCCN1)=N\NC1=NCCCCN1`, the growth inhibition was -16.4%.

On to `O=C1C(Cl)=C(Cl)C(=O)N1c1ccccc1Cl`, for which the growth inhibition is 55.5%.

Turning to `O=C(O)CNCc1ccccc1`, the growth inhibition is -15.3%.

Take `CCSC(N)=Nc1ccccc1` (tested in a mixture with another compound): the growth inhibition is 18.1%.

Turning to `O=C(O)CCC1(c2ccccc2)CCCCC1`, the growth inhibition is -0.9%.

As to `CCOC(=O)c1nc2ccc(OC)cc2c2c1Cc1ccccc1-2`, the growth inhibition was -24.4%.

Regarding `CC(=O)c1sc(-c2nc(C)c(C(=O)/C=C\c3ccc(/C=C\C(=O)c4sc(-c5nc(C)c(C(C)=O)s5)nc4C)cc3)s2)nc1C`, the growth inhibition was -14.4%.

On to `CCOC(=O)CC1C(O)C(=O)N(C)C1c1ccccc1` (stereo unspecified), for which the growth inhibition is -50.4%.

Consider `O=C([O-])[C+](C=Cc1cccc2ccccc12)C(=O)O`, for which the growth inhibition is 31.3%.

With `Br/C=C\Br`, the growth inhibition was 5.35%.

On to `COc1ccc2c(c1)CCC1C2CCC2(C)C(=O)C(n3cnc4c(=S)nc[nH]c43)CC12` (stereo unspecified), for which the growth inhibition was 51.8%.

Turning to `COc1cc([N+](=O)[O-])ccc1N=Cc1cccs1`, the growth inhibition is 27.9%.

On to `C=CCSc1nc2c(=O)n(C)c(=O)n(C)c2n1C`, for which the growth inhibition was 7.15%.

In the case of `c1ccc(C[P+]2(c3ccccc3)c3ccccc3-c3ccccc32)cc1`, the growth inhibition is -38.2%.

For the compound `O=c1[nH]ncc(N/N=C(/C=C/c2ccc(C/C(=N/Nc3cn[nH]c(=O)c3Cl)c3ccccc3)cc2)c2ccccc2)c1Cl`, the growth inhibition is 4%.

Regarding `Cc1cccc(CC(CC(=O)O)C(=O)O)c1` (stereo unspecified), the growth inhibition is 1.4%.
